The record followed here is PubChem BioAssay (EPA / NIEHS).

The target in test [1] is Cellular tumor antigen p53 (Homo sapiens) (UniProt P04637). The test is described as follows: TOX21_p53_BLA_p2_ratio: Tox21 HCT-116 p53 Agonism Beta-lactamase Assay, Ratio, Phase 2 (AID 2283592). In outline:
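HCT116 cells carrying a p53-responsive beta-lactamase reporter were plated, incubated 5 h at 37C, then dosed with compounds in DMSO (217-fold dilution) for 16 h. CCF4-AM substrate was added for 2 h at room temperature; the 460/530 nm emission ratio gave gain-of-signal activity relative to DMSO.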

A short description of test [2]: TOX21_p53_BLA_p4_viability: Viability Assessment in the Tox21 HCT-116 p53 Agonism Beta-lactamase Assay, Phase 4 (AID 2283597).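 Note: hits lower the luminescence signal meaning cytotoxicity.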 In a few lines:
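HCT116 p53-bla cells (4000/well) rested 5 h at 37C, then received compounds in DMSO (217-fold dilution) for 16 h at 37C, 5% CO2. CellTiter-Glo was added after the CCF4-AM read, and luminescence was read after 30 min at room temperature.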

The target in test [3] is Cellular tumor antigen p53 (Homo sapiens) (UniProt P04637). The test is described as follows: TOX21_p53_BLA_p5_ratio: Tox21 HCT-116 p53 Agonism Beta-lactamase Assay, Ratio, Phase 5 (AID 2283599). In outline:
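Beta-lactamase reporter ratio (blue 460 nm over green 530 nm, 405 nm excitation) after 2 h CCF4-AM loading, in HCT-116 cells exposed 16 h at 37 C to compounds pinned at 217-fold dilution. Increases relative to DMSO baseline scored.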

Test [4] in a line: TOX21_p53_BLA_p5_viability: Viability Assessment in the Tox21 HCT-116 p53 Agonism Beta-lactamase Assay, Phase 5 (AID 2283600). In a few lines:
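Cells were plated at 4000/well, rested 5 h at 37C, then given compounds in DMSO (217-fold dilution) for 16 h at 37C, 5% CO2. Following the CCF4-AM beta-lactamase read, CellTiter-Glo was added and luminescence was read after 30 min at room temperature.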

For test [5], the target named is Cellular tumor antigen p53 (Homo sapiens) (UniProt P04637). The test can be described thus: TOX21_p53_BLA_p4_ratio: Tox21 HCT-116 p53 Agonism Beta-lactamase Assay, Ratio, Phase 4 (AID 2283601). In outline:
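Signal is the blue/green (460nm/530nm) ratio of cleaved versus uncleaved CCF4-AM substrate, read after 2 h substrate loading. Cells were HCT116 carrying the p53-responsive beta-lactamase reporter, dosed 16 h at 37C, 5% CO2; CellTiter-Glo measured in parallel.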

For test [6] the target is unchanged. The test can be described thus: TOX21_p53_BLA_p3_ratio: Tox21 HCT-116 p53 Agonism Beta-lactamase Assay, Ratio, Phase 3 (AID 2283596). In outline:
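HCT116 p53-bla cells (4000/well) given compound in DMSO (217-fold dilution) after 5 h, incubated 16 h at 37C. CCF4-AM substrate 2 h at room temperature; 460/530 nm emission ratio, gain fitted against DMSO.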

Test [7] deals with THRA (gene 7067) (UniProt P10827). The test is described as follows: TOX21_TRA_COA_Agonist_Followup_ratio: Tox21 Thyroid Hormone Receptor alpha Agonism through Coactivator Recruitment Follow-Up Assay, Ratio (AID 2283948; active = hit-call score of the fitted dose curve at least 0.9, where 1 is the maximum; inactive = score below 0.9). In a few lines:
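Read-out is the 520/495 nm emission ratio (ex 340 nm), scaled between DMSO-only wells as 0% and T3 wells as 100%. It reflects fluorescein-SRC-2 peptide recruitment to GST-TRα LBD detected via terbium anti-GST antibody.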

The target of test [8] is THRB (gene 7068) (UniProt P10828). The test is described as follows: TOX21_TRB_BLA_Agonist_Followup_ratio: Tox21 Thyroid Hormone Receptor beta Agonism Beta-lactamase (BLA) Follow-Up Assay, Ratio (AID 2283954). In outline:
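Human TRβ LBD–GAL4 DBD fusion in GeneBLAzer UAS-bla HEK293T cells; 11 concentrations in triplicate, 18 h at 37°C/5% CO2, T3 as agonist control. CCF4-AM substrate 2 h at room temperature; 460:530 nm ratio fitted for gain of signal versus DMSO.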

Test [9] shares this target. The test is described as follows: TOX21_TRB_COA_Agonist_Followup_ratio: Tox21 Thyroid Hormone Receptor beta Agonism through Coactivator Recruitment Follow-Up Assay, Ratio (AID 2283963; active = hit-call score of the fitted dose curve at least 0.9, where 1 is the maximum; inactive = score below 0.9). In outline: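 GST-TRb LBD 5.0 nM + 0.10% BSA + cpd; add fluorescein-SRC-2 200 nM / Tb anti-GST Ab 2 nM; TR-FRET ex 340, em 520:495; norm DMSO 0%, T3 100%.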
For test [10], the target named is Retinoic acid receptor RXR-alpha (Homo sapiens) (UniProt P19793). The test can be described thus: TOX21_TR_RXR_BLA_Agonist_Followup_ratio: Tox21 Thyroid Hormone Receptor beta Retinoid X Receptor alpha (RXRa) Agonism Beta-lactamase (BLA) Follow-Up Assay, Ratio (AID 2283968). In a few lines:
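RXRa-UAS-bla HEK293T cells, 5 h attachment at 37C/5% CO2, then 11 concentrations in triplicate for 16 h; 9-cis retinoic acid positive control. FRET-B/GCCF4-AM substrate 2 h at room temperature; 460:530 nm ratio, fitted for gain versus DMSO.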

Records with an inconclusive call do not appear. The source made the active and inactive calls. Rule for the calls, unless noted: active = hit-call score of the fitted dose curve at least 0.9, where 1 is the maximum; inconclusive = response in the unintended direction; inactive = score below 0.9.

Chain of Cellular tumor antigen p53 (Homo sapiens) (P04637 whole entry, looked up): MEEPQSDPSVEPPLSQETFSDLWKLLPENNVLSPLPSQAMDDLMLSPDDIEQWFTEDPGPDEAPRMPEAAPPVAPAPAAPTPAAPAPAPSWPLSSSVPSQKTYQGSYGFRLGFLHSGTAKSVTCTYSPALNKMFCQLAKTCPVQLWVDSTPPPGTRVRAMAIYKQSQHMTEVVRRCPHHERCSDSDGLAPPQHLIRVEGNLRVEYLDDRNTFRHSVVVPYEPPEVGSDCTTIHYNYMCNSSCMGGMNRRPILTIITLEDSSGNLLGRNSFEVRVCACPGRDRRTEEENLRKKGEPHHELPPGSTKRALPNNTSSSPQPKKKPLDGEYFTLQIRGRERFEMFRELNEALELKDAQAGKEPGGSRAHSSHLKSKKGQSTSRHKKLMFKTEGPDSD
Chain of THRB (gene 7068) (P10828 whole entry, looked up, the tested form may be a part): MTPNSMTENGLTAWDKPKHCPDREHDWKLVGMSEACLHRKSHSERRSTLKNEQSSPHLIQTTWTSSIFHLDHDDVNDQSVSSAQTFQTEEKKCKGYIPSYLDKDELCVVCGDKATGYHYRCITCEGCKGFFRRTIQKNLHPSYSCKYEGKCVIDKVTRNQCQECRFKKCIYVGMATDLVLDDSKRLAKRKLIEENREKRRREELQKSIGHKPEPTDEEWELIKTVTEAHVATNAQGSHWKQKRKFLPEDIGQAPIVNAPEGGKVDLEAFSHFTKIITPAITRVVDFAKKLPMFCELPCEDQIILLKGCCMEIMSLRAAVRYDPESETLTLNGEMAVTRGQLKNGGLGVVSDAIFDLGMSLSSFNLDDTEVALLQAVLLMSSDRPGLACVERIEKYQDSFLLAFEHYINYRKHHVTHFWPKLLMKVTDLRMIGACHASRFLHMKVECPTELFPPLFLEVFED
Chain of Retinoic acid receptor RXR-alpha (Homo sapiens) (P19793 whole entry, looked up): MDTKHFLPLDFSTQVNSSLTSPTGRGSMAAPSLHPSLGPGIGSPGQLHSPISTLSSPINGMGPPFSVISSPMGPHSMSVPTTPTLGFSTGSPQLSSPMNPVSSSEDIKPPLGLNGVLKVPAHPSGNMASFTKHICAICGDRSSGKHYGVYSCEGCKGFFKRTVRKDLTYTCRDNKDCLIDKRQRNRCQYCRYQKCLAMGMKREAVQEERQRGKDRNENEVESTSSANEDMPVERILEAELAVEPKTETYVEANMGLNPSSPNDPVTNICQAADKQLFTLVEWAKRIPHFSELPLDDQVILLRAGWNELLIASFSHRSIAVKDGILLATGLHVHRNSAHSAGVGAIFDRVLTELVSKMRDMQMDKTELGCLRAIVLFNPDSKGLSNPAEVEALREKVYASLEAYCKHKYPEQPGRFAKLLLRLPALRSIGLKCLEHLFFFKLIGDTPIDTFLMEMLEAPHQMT
Chain of THRA (gene 7067) (P10827 whole entry, looked up, the tested form may be a part): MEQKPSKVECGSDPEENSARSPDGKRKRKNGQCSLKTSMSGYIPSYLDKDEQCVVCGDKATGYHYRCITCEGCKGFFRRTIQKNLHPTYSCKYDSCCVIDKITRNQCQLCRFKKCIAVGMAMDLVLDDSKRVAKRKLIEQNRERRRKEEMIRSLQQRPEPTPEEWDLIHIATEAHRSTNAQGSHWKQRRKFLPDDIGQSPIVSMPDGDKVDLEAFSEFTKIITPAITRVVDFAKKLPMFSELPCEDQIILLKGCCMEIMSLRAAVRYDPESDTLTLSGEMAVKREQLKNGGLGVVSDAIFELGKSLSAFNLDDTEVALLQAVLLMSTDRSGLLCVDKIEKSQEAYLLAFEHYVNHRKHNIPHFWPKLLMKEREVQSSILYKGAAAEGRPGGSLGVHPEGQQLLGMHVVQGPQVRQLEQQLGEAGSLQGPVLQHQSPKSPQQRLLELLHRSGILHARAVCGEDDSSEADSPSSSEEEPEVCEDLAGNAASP

For `CCCCCCCCCCCCCCCCCl`, the result in test [1], in test [2], in [3], in test [4] and in [5] was inactive.

As for `COc1ccc([C@@H]2CC(=O)c3c(O)cc(O[C@@H]4O[C@H](CO[C@@H]5O[C@@H](C)[C@H](O)[C@@H](O)[C@H]5O)[C@@H](O)[C@H](O)[C@H]4O)cc3O2)cc1O`, the result in test [1], in [2], in test [3], in [4] and in test [5] was inactive.

Take `CCC(C)(Oc1ccc(C2(c3ccc(OC(C)(CC)C(=O)O)cc3)CCCCC2)cc1)C(=O)O` (centres undefined): the result in test [1], in [2] and in [3] was inactive.

Take `CCCCCCCCCCCCCCCCCC(=O)OCCO`: the outcome in test [1], in [2], in test [3], in test [4] and in test [5] was inactive.

On to `O=C(O)CCNC(=O)c1ccccc1`, for which the outcome in test [1], in [6], in test [5] and in [10] was inactive. Moreover, the figures for the AC50 in test [7], in test [8] and in [9] were 15.2 µM (active), 12.6 µM (active) and 16.1 µM (active), respectively.

`Cc1cc(NC(=O)C2=C(O)c3ccccc3S(=O)(=O)N2C)no1`: the outcome in test [1], in test [2], in [3], in test [4] and in [5] was inactive.

In the case of `O=C(O)CCNC(=O)c1ccc(N=Nc2ccc(O)c(C(=O)O)c2)cc1`, the outcome in test [1], in test [2], in test [3] and in test [5] was inactive.

With `CC(=O)Oc1cc(C(C)C)c(OCCN(C)C)cc1C`, the outcome in test [1], in test [6] and in test [5] was inactive.

In the case of `Cc1c(N=C=O)cccc1N=C=O`, the outcome in [1] and in test [2] was inactive.
